The source of these data is PubChem BioAssay (NCATS).

Inconclusive results are not listed. Unmarked numbers belong to inactive results. Calls come from the whole dose curve; as a rule, active = well fitted cell-killing curve with a large enough effect; inconclusive = small, poorly fitted or top-dose-only effect; inactive = no such curve, though single readings can be large or run the other way.

The assay can be described thus: qHTS of pediatric cancer cell lines to identify multiple opportunities for drug repurposing: Primary screen for SJ-GBM2 cells (AID 1347091). To be noted: SJ-GBM2 viability, CellTiter-Glo luminescence, 48 h; series mostly up to 46 µM; activity change, negative = cytotoxic: at the top concentration. The source says: Drug repurposing or repositioning has been offered as a strategy for drug development in oncology programs. This approach has special potential for childhood cancers and other rare or orphan diseases, where the expected return on new drug development has been a disincentive to pharmaceuticals.
In this project we exploit the poly-pharmacology of drugs to discover new indications via phenotypic screening of a panel of 19 well-characterized cell lines derived from solid tumors seen in children and adolescents. The goal is to identify approved drugs with previously unrecognized anticancer properties that has the potential to reveal new mechanisms and biological processes involved in carcinogenesis or drug resistance. We employed a titration-based paradigm (quantitative high-throughput screening or qHTS), where all compounds were tested at multiple concentrations for their effect on cell viability. Concentration-response curves (CRCs) were derived directly from the primary screen, and both potency and efficacy values were used to identify compounds with robust bioactivity profiles. We screened the NIH Chemical Genomics Center (NCGC) Pharmaceutical Collection (NPC) and Mechanism Interrogation Plate (MIPE) small molecule collections of approved and investigational compounds against these cell lines; and measured metabolically active cells after 48 hours of compound treatment as a proxy for cell viability.
Assay Submitter: Nathalia J. Martinez, National Center for Advancing Translational Sciences, National Institutes of Health, Rockville, MD, USA; email: natalia.martinez@nih.gov
[1] Shen, M et al. Quantitative high-throughput phenotypic screening of pediatric cancer cell lines identifies multiple opportunities for drug repurposing. Oncotarget 2017 Dec 19;9(4):4758-4772. PMID 29435139.
The cells were obtained from University of North Carolina (UNC), Pediatric Preclinical Testing Program (PPT), and Coriell Institute (CI).
qHTS cell viability assay:
Cells were assayed in growth media at a density of 500-1,000 cells/well. Five microliters of cells were dispensed into 1,536-well, white, solid-bottom, TC-treated plates (Greiner Bio One) using a multidrop dispenser and incubated at 37 degrees C, 5% CO2, under a humidified atmosphere for 5 hours. Twenty-three nanoliters of compounds and controls (neutral control DMSO or positive control bortezomib at final concentration of 2.3 µM) were subsequently transferred by Kalypsys pintool. For primary screens, the MIPE collection was tested at 11-point dilutions (final concentrations range from 0.78 nM to 46 µM) and the NPC collection at 8-point dilutions (final concentrations range from 0.59 nM to 46 µM). Compounds tested in follow-up screens were assayed at 11-point dilutions. Cells were incubated for 48 hours, followed by addition of 3 uL of CellTiter-Glo (Promega). After a 15 min incubation at room temperature, samples were analyzed for luminescence intensity using a ViewLux High-throughput CCD imager equipped with clear filters.
In the case of `CC[N+](CC)(CC(=O)Nc1c(C)cccc1C)Cc1ccccc1`, the “activity change, negative = cytotoxic” value was 6.68%. To `Cc1ccsc1/C=C/C1=NCCCN1C` belongs 15.2%; to `CN1C(C)(C)CCCC1(C)C`, -18.7%; to `CN1CC(=O)NC1=N`, 26.5%. In the case of `Cn1c([N+](=O)[O-])cnc1COC(N)=O` it was 86.6%. For `C/C=C/C(=O)N(CC)c1ccccc1C`, the “activity change, negative = cytotoxic” value is 21.2%. `CCOc1ccc(C(=O)OCCN(CC)CC)cc1`: the “activity change, negative = cytotoxic” value was -1.94%.

For the compound `CN1C[C@@H]2C[C@H]1CN2c1cc2c(cc1F)c(=O)c(C(=O)O)cn2C1CC1`, the “activity change, negative = cytotoxic” value is 117% [at 16.1 µM]. Turning to `O=C(O)CCCCC1CCSS1` (stereo not given), the “activity change, negative = cytotoxic” value is 17.6%. To `C[N+](C)(C)CC(O)CC(=O)[O-]` (stereo not given) belongs -10.4%. In the case of `O=C(O)c1ccc[n+]([O-])c1` it was 7.43%; in that of `FC(F)(F)C(Cl)Br` (stereo not given), 10.2%; in that of `NC(=O)NS(=O)(=O)c1ccc(N)cc1`, 13.3%.

Consider `CC(C)C[C@@H](N)C(=O)O`, for which the “activity change, negative = cytotoxic” value is 23.5% [at 16.1 µM]. For the compound `CC1(C)S[C@@H]2[C@H](NC(=O)C(C(=O)O)c3ccccc3)C(=O)N2[C@H]1C(=O)O` (stereo not given in full), the “activity change, negative = cytotoxic” value is 21%.

As to `C[C@@H]1O[C@@H](OC[C@H]2O[C@@H](Oc3c(-c4ccc(O)c(O)c4)oc4cc(O)cc(O)c4c3=O)[C@H](O)[C@@H](O)[C@@H]2O)[C@H](O)[C@H](O)[C@H]1O`, the “activity change, negative = cytotoxic” value is 36.1%.

For the compound `CC(=O)N(CC(O)CO)c1c(I)c(C(=O)NCC(O)CO)c(I)c(C(=O)NCC(O)CO)c1I` (stereo not given), the “activity change, negative = cytotoxic” value was 10.9%. In the case of `O=C(O)CNC(=O)c1ccccc1I` it was -3.11%; in that of `O=C1c2ccccc2S(=O)(=O)N1CCCCN1CCN(c2ncccn2)CC1`, 3.28%. Turning to `COc1ccc(O)cc1`, the “activity change, negative = cytotoxic” value was -7.08%.

As for `CC(C)NC[C@@H](O)COc1ccc(CC(N)=O)cc1`, the “activity change, negative = cytotoxic” value was 5.41%.

For the compound `CCc1nnc(NS(=O)(=O)c2ccc(N)cc2)s1`, the “activity change, negative = cytotoxic” value was 15.4%. To `C=CCOc1ccccc1OCC(O)CNC(C)C` (stereo not given) belongs 14.7%. Regarding `C[C@@H]1CCC[C@H](C)N1`, the “activity change, negative = cytotoxic” value is 22.1%. In the case of `c1ccc2[nH]ccc2c1` it was 12.5%.

Regarding `CC(=O)[C@@]1(O)CC[C@H]2[C@@H]3C[C@H](C)C4=CC(=O)C=C[C@]4(C)[C@@]3(F)[C@@H](O)C[C@@]21C`, the “activity change, negative = cytotoxic” value is 0.39%. In the case of `COC(=O)N/N=C/c1c[n+]([O-])c2ccccc2[n+]1[O-]` it was 29.4%; in that of `Cc1ccccc1N=Nc1ccc(N=Nc2c(O)ccc3ccccc23)c(C)c1`, 21.7%; in that of `CCCCC1(COC(=O)CCC(=O)O)C(=O)N(c2ccccc2)N(c2ccccc2)C1=O`, 25.5%. In the case of `C1CCN2C[C@@H]3C[C@@H](CN4CCCC[C@@H]34)[C@H]2C1` it was 12.4%; in that of `O=C(CCBr)N1CCN(C(=O)CCBr)CC1`, 15.7%. Consider `COc1nccnc1NS(=O)(=O)c1ccc(N)cc1`, for which the “activity change, negative = cytotoxic” value was 4.52%.

On to `CCCC(O)C(CC)CO` (stereo not given), for which the “activity change, negative = cytotoxic” value is 26.6%. In the case of `CC(=O)N1C[C@H](O)C[C@H]1C(=O)O` it was 4.13%; in that of `CN(C/C=C/C#CC(C)(C)C)Cc1cccc2ccccc12`, -10.4%. For `CCN(CC)S(=O)(=O)c1ccc(C(=O)O)cc1`, the “activity change, negative = cytotoxic” value is -0.826%.

`CCC(C)(CN(C)C)OC(=O)c1ccccc1` (stereo not given): the “activity change, negative = cytotoxic” value is 9.22%.

For `O=C(c1ccccc1)C(O)c1ccccc1` (stereo not given), the “activity change, negative = cytotoxic” value is 6.91%. Turning to `Cc1ccsc1C(=CCCN1CCC[C@@H](C(=O)O)C1)c1sccc1C`, the “activity change, negative = cytotoxic” value was -0.838%. To `CCCCCC(C)N` (stereo not given) belongs 23.4%.
